Source: PubChem
A selection: hits, their analogues and other compounds. The true share with any hit is near 2.3%.
CHO-K1 Ca ag – counter-screen for M1 agonists: effect in parental CHO-K1 cells | activation, % at 3 µM | Fluo-8 calcium fluorescence; scaled to maximal ATP response, vehicle zero | AID 602248 | 360,000 tested, 0.48% active; in the data active means activation above about 15%;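 further: untransfected CHO-K1 host cells lacking M1 receptor as counterscreen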
CHO-K1 Ca antag – counter-screen for M1 antagonists: effect in parental CHO-K1 cells; ATP-induced calcium, Fluo-8 fluorescence; inhibition, % at 3 µM; 360,000 tested, 0.6% active; AID 602250;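 active means inhibition above a per-plate cutoff, the plate's mean sample inhibition plus 3 SD, cut at about 24% in these data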;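 further: 0% = DMSO plus EC80 ATP and 100% = DMSO alone without ATP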
CHO-K1 Ca PAM – counter-screen for M1 PAMs: effect in parental CHO-K1 cells | ATP EC20, Fluo-8 calcium fluorescence; 0% at ATP EC20, 100% at ATP max | activation, % at 3 µM | 360,000 tested, 0.02% active;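 active means activation above the run cutoff, the mean activation of all test compounds plus 3 SD, cut at about 40% in these data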;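 further: peak over basal fluorescence ratio in a 140 s read after ATP addition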
M1 PAM – positive allosteric modulators of human M1 muscarinic receptor. P11229. CHO-K1 hM1, Fluo-8 calcium fluorescence, ACh EC20; 0% = ACh EC20, 100% = maximal ACh. activation, % at 3 µM. 360,000 tested, 0.088% active; in the data active means activation above about 19%, passing the limit was not always enough
Target sequence (P11229 whole entry, looked up): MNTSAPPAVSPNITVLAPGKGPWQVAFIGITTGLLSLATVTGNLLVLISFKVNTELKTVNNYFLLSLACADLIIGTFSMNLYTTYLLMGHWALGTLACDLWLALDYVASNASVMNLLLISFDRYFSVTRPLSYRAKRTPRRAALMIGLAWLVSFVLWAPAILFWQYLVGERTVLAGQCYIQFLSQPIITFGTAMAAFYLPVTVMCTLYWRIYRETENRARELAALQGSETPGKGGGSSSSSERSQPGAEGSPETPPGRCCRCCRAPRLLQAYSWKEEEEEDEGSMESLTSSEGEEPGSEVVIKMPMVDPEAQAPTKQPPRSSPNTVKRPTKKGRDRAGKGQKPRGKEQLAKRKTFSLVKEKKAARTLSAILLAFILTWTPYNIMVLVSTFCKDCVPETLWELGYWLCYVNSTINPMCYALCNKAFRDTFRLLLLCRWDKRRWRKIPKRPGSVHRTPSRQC
CHRM1 agonist – agonists of human M1 muscarinic receptor | P11229 | CHO-K1 hM1, Fluo-8 calcium fluorescence, agonist mode; 0% DMSO, 100% acetylcholine EC100 | activation, % at 3 µM | 360,000 tested, 0.33% active | AID 588814;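 active means activation above the run's mean compound activation plus 3 SD, cut at about 16% in these data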;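 further: peak over basal fluorescence ratio within a 140 s kinetic read after compound addition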
CHRM1 antagonist – human CHRM1 antagonism; P11229; CHO-K1 hM1, Fluo-8 calcium fluorescence, ACh EC80 antagonist; inhibition, % at 3 µM; 360,000 tested, 1.3% active; AID 588852;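 active means percent inhibition above its own plate's cutoff, namely the mean of that plate's compound wells plus 3 SD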;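 further: peak over basal fluorescence ratio during 140 s after agonist addition; 0% = ACh EC80 plus DMSO and 100% = DMSO alone without agonist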
The depositor's hits bear a star; . = no result shown.

SMILES	CHO-K1 Ca ag	CHO-K1 Ca antag	CHO-K1 Ca PAM	M1 PAM	CHRM1 agonist	CHRM1 antagonist
O=C1C2CCCN2C(c2cccs2)N1c1ccc(F)cc1 (stereo not drawn)	3	7	-5	3	-11	-3
Cc1cccc(N(C(=O)Nc2ccc(Cl)cc2)C2=NCC(C)S2)n1 (stereo not drawn)	15*	11	3	-4	-7	18
CC1CCN(c2nc3ccc(C(=O)N4CCN(Cc5ccc6c(c5)OCO6)CC4)cc3s2)CC1	0	9	3	-17	-11	29*
CN(C)c1nc(NNC(=O)c2ccccc2)nc(N(C)C)n1	0	1	-5	3	-3	-8
CN(C)C(CNc1ncnc2sc3c(c12)CCCCC3)c1ccco1 (stereo not drawn)	0	-6	12	-15	-7	17
Cc1c(OCC(=O)NCCN2CCOCC2)ccc2c1oc(=O)c1ccccc12	17*	1	-17	-5	3	7
CC(=O)c1c(C)[nH]c(C(=O)OCC(=O)c2ccc(C)s2)c1C	2	-5	2	9	1	2
Cc1ccc(NC(=S)NCc2ccccc2)cc1[N+](=O)[O-]	12	20	-14	-17	-1	25
COC(=O)c1c(N)[nH]c(C(=O)c2ccccc2)c1-c1ccccc1Br	2	7	-7	.	.	.
COc1ccc(CNC[C@H]2O[C@@H](n3ccc(=O)[nH]c3=O)[C@H](O)[C@@H]2O)cc1	0	-10	4	1	-2	-18
Cc1ccc(NS(=O)(=O)c2ccc(C(=O)NCC(c3ccco3)N3CCCCC3)cc2)cc1 (stereo not drawn)	18*	5	13	-19	8	11
CCc1nnc(NC(=O)C2CC(=O)N(c3ccc(C)cc3)C2)s1 (stereo not drawn)	-1	24*	3	6	-2	5
O=C(NC12CC3CC(CC(C3)C1)C2)C1CCCN1C(=O)Nc1ccccc1 (stereo not drawn)	2	-22	7	9	-1	-6
CN(C)CC[C@@H](c1ccc(Br)cc1)c1ccccn1	0	6	-2	-26	-8	42
CC(=O)c1c(C)[nH]c(C(=O)CSc2ccc(F)cc2)c1C	15*	11	-12	-19	5	33*
CCOC(=O)N1CCC(N2CCCC(C(=O)c3cc(C)c(OC)c(C)c3)C2)CC1 (stereo not drawn)	0	-5	6	-27	-11	78*
Cc1ccccc1Cc1c(C)nc2nc(SCC(=O)NCCCN3CCCCC3)nn2c1C	0	-2	0	-31	-13	51*
c1ccc(CC2CCN(C3=Nc4cccc5cccc3c45)CC2)cc1	3	0	9	-19	-1	72*
COC(=O)C(C)NC(=O)c1cn(-c2ccccc2OC)c(=O)c2ccccc12 (stereo not drawn)	0	-13	-15	-2	-2	-3
COc1cc(/C=C/C(=O)OCC(=O)NCCc2ccc(F)cc2)ccc1OC(F)F	3	-18	11	0	1	-11
O=[N+]([O-])c1ccc(C2=NN(c3ccccc3)C(c3ccco3)C2)cc1 (stereo not drawn)	71*	59*	-16	-22	78*	71*
CC(Oc1cccc(Cl)c1)C(=O)N(C)CC(=O)Nc1ccc(N2CCOCC2)cc1 (stereo not drawn)	1	-4	7	14	0	-14
O=C1c2ccccc2S(=O)(=O)c2cc(C(=O)N(c3ccccn3)c3ccccn3)ccc21	71*	-15	9	-11	51*	7
Cc1ccccc1NC(=O)N1CCCC(c2nc(-c3ccc(F)cc3)no2)C1 (stereo not drawn)	4	-9	5	-4	-6	-6
CCO[C@@H]1OC(C(=O)NCc2ccccc2)=C[C@H](c2ccc3c(c2)OCO3)[C@H]1CCCO	0	6	-9	-8	-10	10
SMILES	CHO-K1 Ca ag	CHO-K1 Ca antag	CHO-K1 Ca PAM	M1 PAM	CHRM1 agonist	CHRM1 antagonist
CN(C)CCC(=O)C(Cc1ccccc1)c1ccccc1 (stereo not drawn)	3	-7	21	-27	-7	73*
O=C(OCc1ccccc1)N1Cc2ccnnc2CC1c1ccccc1Br (stereo not drawn)	0	32*	0	-1	-5	9
COc1cc(OC)cc(C(=O)N[C@H](C(=O)OCC(=O)N2CCN(S(=O)(=O)c3ccc(C)cc3)CC2)C(C)C)c1	0	-9	6	11	-8	-16
O=C(c1cccc(C(F)(F)F)c1)N1CCC(O)(CS(=O)(=O)Cc2ccc(Cl)cc2)CC1	0	29*	-10	-5	0	7
Cc1ccc(C)c(C(C)NC(=O)c2ccc(Br)o2)c1 (stereo not drawn)	0	-9	7	11	-3	-3
CCOC(=O)C1CCCN(C(=O)CCn2nc(-c3ccccc3)ccc2=O)C1 (stereo not drawn)	0	24*	-11	-4	11	2
O=C(NC1CCCC1)C(c1ccc(F)cc1)N(C(=O)c1csnn1)C1CC1 (stereo not drawn)	0	5	-1	2	-4	0
COc1ccc(CCNC(=O)Cn2ccc3c(OC)cccc3c2=O)cc1OC	6	-5	-12	0	1	2
O=C1NC(=S)N/C1=C\c1ccccc1OCc1ccc(C(=O)O)cc1	0	-11	10	11	34*	-20
CCCOC(=O)c1ccc(OCC(O)Cn2c(C)nc3ccccc32)cc1 (stereo not drawn)	12	21	0	-19	3	40*
CCOc1ccccc1CNC(=O)C1CCCN(c2nnc(C)c3c(C)n(-c4ccccc4)nc23)C1 (stereo not drawn)	-2	-23	4	-19	-6	43*
CCN1CCCC1CNC(=O)C(=O)NCCc1ccc(OC)c(OC)c1 (stereo not drawn)	1	-8	7	0	-13	2
CN(/N=C/c1cc([N+](=O)[O-])ccc1O)c1ccccc1	3	-14	28	9	-4	-9
COc1ccc(C(=O)N/C(=C\c2ccco2)C(=O)OCc2ccco2)cc1	0	-9	11	14	-1	-11
O=C(O)c1ccc2c(=O)n(-c3ccc(F)cc3)c(=S)[nH]c2c1	0	-7	14	23	-1	38*
COc1cccc(NC(=O)c2ccc(N3C(=O)C4CCC(C)CC4C3=O)cc2)c1 (stereo not drawn)	11	-6	3	-1	0	5
